Bioassay records (PubChem BioAssay)
The full list was thinned out, with hits kept by preference.
KDM5B inhibitor: blocks human KDM5B histone demethylase activity; 220,000 compounds, 2.6% hits; KDM5B demethylase, FDH-coupled NADH fluorescence (FDH is formaldehyde dehydrogenase); Potency, µM (doses to about 57.7 µM), usual class: inhibitors; Q9UGL1; active = well fitted inhibition curve with a large enough effect; also: 0% is about no effect; nearly all actives have a fitted effect of over 70% in size
Target sequence (Q9UGL1 whole entry, looked up): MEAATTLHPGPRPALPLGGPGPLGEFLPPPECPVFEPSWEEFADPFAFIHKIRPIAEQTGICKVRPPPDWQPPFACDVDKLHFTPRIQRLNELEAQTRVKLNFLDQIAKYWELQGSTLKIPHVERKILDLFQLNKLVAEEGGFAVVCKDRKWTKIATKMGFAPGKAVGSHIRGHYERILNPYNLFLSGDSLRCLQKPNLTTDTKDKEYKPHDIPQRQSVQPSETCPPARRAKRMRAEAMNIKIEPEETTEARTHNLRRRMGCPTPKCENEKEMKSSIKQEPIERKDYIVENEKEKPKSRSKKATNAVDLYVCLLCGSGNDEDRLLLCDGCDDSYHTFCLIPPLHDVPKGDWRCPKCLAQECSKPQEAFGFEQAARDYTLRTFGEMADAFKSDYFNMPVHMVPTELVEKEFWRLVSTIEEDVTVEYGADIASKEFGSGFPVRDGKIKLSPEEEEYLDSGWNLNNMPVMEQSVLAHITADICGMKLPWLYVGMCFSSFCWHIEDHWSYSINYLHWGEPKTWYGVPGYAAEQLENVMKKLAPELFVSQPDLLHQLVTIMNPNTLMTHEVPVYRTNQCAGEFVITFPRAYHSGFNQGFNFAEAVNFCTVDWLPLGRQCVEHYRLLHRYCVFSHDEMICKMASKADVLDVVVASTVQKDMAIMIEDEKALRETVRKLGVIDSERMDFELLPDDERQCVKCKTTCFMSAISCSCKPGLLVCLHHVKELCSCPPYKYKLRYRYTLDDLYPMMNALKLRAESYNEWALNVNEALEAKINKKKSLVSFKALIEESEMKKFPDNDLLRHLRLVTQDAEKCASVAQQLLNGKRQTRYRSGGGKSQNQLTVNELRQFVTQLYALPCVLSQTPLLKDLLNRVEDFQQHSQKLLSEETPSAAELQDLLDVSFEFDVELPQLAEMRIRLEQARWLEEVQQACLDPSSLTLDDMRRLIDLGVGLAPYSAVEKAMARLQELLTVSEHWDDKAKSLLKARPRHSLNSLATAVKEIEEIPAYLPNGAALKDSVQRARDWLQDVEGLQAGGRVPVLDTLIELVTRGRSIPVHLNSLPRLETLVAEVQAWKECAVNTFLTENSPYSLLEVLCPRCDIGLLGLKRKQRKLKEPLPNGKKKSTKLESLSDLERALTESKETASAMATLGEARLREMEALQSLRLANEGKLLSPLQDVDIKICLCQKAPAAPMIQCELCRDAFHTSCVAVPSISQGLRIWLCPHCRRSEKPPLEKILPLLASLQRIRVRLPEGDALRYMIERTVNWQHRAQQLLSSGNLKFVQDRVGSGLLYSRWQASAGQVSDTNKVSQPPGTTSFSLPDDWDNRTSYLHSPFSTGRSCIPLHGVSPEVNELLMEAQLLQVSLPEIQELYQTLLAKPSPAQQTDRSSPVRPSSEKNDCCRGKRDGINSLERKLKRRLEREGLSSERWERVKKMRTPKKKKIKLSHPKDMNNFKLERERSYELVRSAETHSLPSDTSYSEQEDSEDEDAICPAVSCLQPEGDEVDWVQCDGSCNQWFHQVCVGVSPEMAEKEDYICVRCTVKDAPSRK
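Inhibition is measured as reduced NADH fluorescence generation from FDH coupling to formaldehyde release. Truncated KDM5BΔAP at 200 nM final acts on H3K4me3 peptide (12.5 µM in substrate mix) in pH 7.5 HEPES buffer with Tween-20, 30 min, room temperature.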
* hit, by the source's call; i = inactive. Potency is read from the fitted curve at half-maximal effect.

SMILES	KDM5B inhibitor
CCc1nc2cc(N3CCCC(C(=O)NCc4ccccn4)C3)cnc2nc1CC (stereo not given)	i
COc1ccc(-c2cc(N3CCC(NC(=O)c4cccc(C#N)c4)C3)n[nH]2)cc1 (stereo not given)	i
Cc1ccccc1-c1noc(-c2nnn(-c3ccc(F)cc3)c2C)n1	i
CCCCCc1ccc(-c2ccc(C(=O)Oc3ccc(C(=O)OC)cc3)cc2)nc1	i
OCC1CN(c2ncccn2)CC12CCN(Cc1ccncc1)CC2 (stereo not given)	22µM*
O=S(=O)(Nc1ccccc1C(F)(F)F)c1ccc(N2CCCCS2(=O)=O)cc1	i
Cc1cccc(-c2cn[nH]c2C2CCN(C(=O)c3ccccc3OC(F)F)CC2)c1	i
O=C(c1ccsc1)N1CCCC2(C1)Nc1cccnc1NC2=NC1CCCC1 (stereo not given)	8.9µM*
COc1ccc(-n2c(C)c(C(C)=O)c3cc(OC(=O)c4ccc(C)cc4)ccc32)cc1	i
CC(C)c1ccc(NC(=O)Cn2c(=O)n(CCc3ccccc3)c(=O)c3ccccc32)cc1	i
CCN1C(=O)CCc2cc(NC(=O)c3cc(OC)cc(OC)c3)ccc21	i
COc1ccc(-c2cc(C(=O)NCCc3ccc(Cl)cc3)[nH]n2)cc1	i
CC1(c2ccccc2)N(Cc2ccccc2F)C(=O)OC12CCN(C(=O)c1cnccn1)CC2 (stereo not given)	i
CCN(CC)c1cc(CCC(=O)N2CCC(C)CC2)ccn1	25µM*
O=C(Nc1cc(F)ccc1F)N1CCCC1c1nncn1-c1ccccc1 (stereo not given)	i
COc1ccc(OC2CCN(C(C)=O)CC2)c(C(=O)N(C)CC2CCCCO2)c1 (stereo not given)	i
Cc1nn(C)cc1C(=O)N1C[C@@H](CO)[C@H](c2ccncc2)C1	i
O=C(c1cccc(Cl)c1)N1CC(c2nnc(-c3ccncc3)o2)C2(CCOCC2)C1 (stereo not given)	i
O=C(NCc1cccs1)c1nc(-c2ccc(Cl)cc2Cl)c2ccccn12	28µM*
O=[S+]1([O-])NCC2(CCCN(Cc3c(F)cccc3Cl)C2)Oc2ncccc21 (stereo not given)	i
COc1ccc(F)cc1Nc1cnc2ccc(N(C)C)nn12	32µM*
COc1ccc(Nc2c(-c3cccc(O)c3)nc3cnccn23)cc1	i
COc1cccc(N2CCN(C(=O)c3c(C)oc4ncnc(N5CCOCC5)c34)CC2)c1	i
Cc1ccc(CNC(=O)NCC2Cn3cccc3C(=O)N2C)cc1 (stereo not given)	i
CCc1ccccc1NS(=O)(=O)c1ccc2[nH]cc(C(=O)NC3CCCC3)c(=O)c2c1	i
SMILES	KDM5B inhibitor
Cc1coc2cc3o/c(=N/O)c(Cc4ccccc4)c(C)c3cc12	i
COc1ccc(-c2nc3c(c(-c4ccccc4)n2)CN(C(=O)C(C)(C)C)CC3)cc1	i
Cn1ccc2c(C(=O)NCCc3cnc[nH]3)nc(-c3cnn(Cc4ccccc4)c3)cc21	32µM*
Cc1ccc2oc(=O)cc(C)c2c1	i
Cc1ccc(C)c(NC(=O)NC(=O)C(F)(F)F)c1	i
Cc1nc(-c2ccc(C)c(N3CCN(C(=O)Nc4ccccc4C(F)(F)F)CC3)c2)no1	i
O=C(N/N=C/c1ccco1)C(O)c1ccccc1 (stereo not given)	i
Cc1ncccc1C(=O)NC1CCN(C(=O)N2CC3CC(C2)[C@H]2CCCC(=O)N2C3)CC1 (stereo not given in full)	i
CCn1c(SCC(=O)Nc2ccc(C(C)=O)cc2)nc2c(-c3ccccc3)csc2c1=O	i
CN(C)c1ccc(-c2nnc([C@H]3CCN(Cc4ccccn4)C3)o2)cc1	35µM*
Cc1cc(C)c(NC(=O)CNC(=O)c2nc(-c3ccccc3)oc2C)c(C)c1	i
C[C@H]1[C@@H]2[C@@H](O)C([C@H](C)C(=O)NCc3cccnc3)CC[C@@]2(C)CC[C@@H]1NC(=O)c1cccc(F)c1 (stereo not given in full)	i
COc1ccc(C2Cn3nnc(-c4noc(-c5ccccn5)n4)c3CO2)cc1 (stereo not given)	i
O=C(NCCCN1CCCC1=O)c1ccc(-c2ccc(N3CCSCC3)nc2)cc1	i
CCOC(=O)c1ccccc1NC(=O)Cn1c(N(C)Cc2ccccc2)nc(C)cc1=O	16µM*
COC1CCN(c2cc(-c3ccccn3)nc3c(C)noc23)CC1	i
N#Cc1ccsc1NC(=O)CSc1nnc(-c2ccccc2F)n1C1CC1	i
Cc1cc(=O)n(CC(=O)Nc2cccc(F)c2)c(N(C)Cc2ccccc2)n1	i
O=C(c1ccncc1)N1CCC2(CC1)CC(N(Cc1ccc(F)cc1)C1CC1)CCO2 (stereo not given)	32µM*
CCC(C)C1Nc2ccc(C(=O)NCc3ccc4c(c3)OCO4)cc2NC1=O (stereo not given)	i
COc1ccc(-c2cc(N3CCC(NC(=O)COc4cccc(C)c4)CC3)n[nH]2)cc1	i
COc1ccc(C=O)cc1COc1ccc(-c2ccccc2)cc1	i
Cn1cc(-c2cc(=O)c3ccnc(Nc4ccc5[nH]ccc5c4)c3o2)cn1	i
OCC(O)CNc1nccc(C2(c3ccccc3Cl)CCNCC2)n1 (stereo not given)	i
Cc1nc(N2CCOCC2)c2c(C(=O)N3CCN(c4cccc(C(F)(F)F)c4)CC3)c(C)oc2n1	i
SMILES	KDM5B inhibitor
CCn1cc(CN2CCC(n3nccc3NC(=O)CCCc3ccccc3)CC2)cn1	i
c1coc(CN2CC(Oc3ccc(-c4noc(C5CC5)n4)cc3)C2)c1	i
CCOc1ccc(-c2cc(C(=O)N3CCOCC3)c3ccccc3n2)cc1	i
Cc1cc(C)cc(C(=O)N2CCC(c3n[nH]c(=O)n3Cc3ccc(F)cc3)CC2)c1	i
CC(OC(=O)c1cccc(-n2cnnn2)c1)C(=O)N(C)c1ccccc1 (stereo not given)	i
CC1=C(C(=O)OC(C)C)C(c2ccccc2Cl)N2C(CC(=O)N3CCOCC3)=CSC2=N1 (stereo not given)	i
COc1nccnc1NC1CCN(C(=O)c2n[nH]c3c2CCCC3)CC1	32µM*
CCc1cccc(NC(=O)CN2C=NS(=O)(=O)c3ccccc32)c1	i
O=C(Nc1nnc(S(=O)(=O)N2CCc3ccccc32)s1)c1ccccc1Cl	i
O=C(NC1CCCN(c2cc(-c3ccccc3)[nH]n2)C1)c1cccc(F)c1 (stereo not given)	i
COc1ccc(C(=O)Nc2c(NCc3ccccc3)c3ccccc3oc2=O)cc1	i
Cc1cc(C(=O)Nc2ccc(Cl)cc2)c(C)n1-c1ccccc1	i
CC1=C/C(=N\Nc2nc3ccccc3[nH]2)CC(C)(C)C1	i
COCCNc1ncnc2c1CN(C1CCNCC1)C(=O)CN2C	50µM*
COc1ccccc1CNC(=O)CCC[C@H]1NC[C@@H]2C[C@H]1CN(Cc1ccccc1)C2	4.5µM*
CC(C)(C)CC(=O)NCc1cccnc1Oc1cccc(C(F)(F)F)c1	i
COc1ccccc1C(=O)N1CCN2C(=O)N(Cc3cccnc3)C[C@H]2C1	i
CC(CCc1ccccc1)NC(=O)C1CCCCC1C(=O)O (stereo not given)	i
CC1CCCN(C(=O)Cc2cccn2-c2ccc(F)cc2)C1 (stereo not given)	i
COc1cccc([S+](=O)([O-])N2CCCC(c3nnc4n3C(C(=O)O)CC4)C2)c1 (stereo not given)	i
COc1ccccc1CCC(=O)N(C)C1CCc2nn(C)c(=O)n2CC1 (stereo not given)	i
CCN(CC)C(=O)c1cccc(NC(=O)Cc2c[nH]c3ccccc23)c1	i
